The target of assay [1] is Cytochrome P450 3A7 (Homo sapiens) (UniProt P24462). In words: Cytochrome P450 family 3 subfamily A member 7 (CYP3A7) small molecule antagonists: luciferase biochemical qHTS assay (AID 1963596). Further: on the % scale 0 is the no-effect control and ±100 the full control effect; nearly all actives have a fitted effect of over 40% in size. An outline of the steps:
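Compounds were screened in qHTS format for interference with CYP3A7 turnover of a proluciferin substrate. Reactions ran 1 h at room temperature after NADPH regeneration solution was added, then luciferin product was detected by luminescence.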

Assay [2] in a line: Viability qHTS for spleen associated tyrosine kinase inhibitor (SYKi) naive MV4-11 cells (AID 1963823). Further: nearly all actives have a fitted effect of over 40% in size. Further: potency means the concentration at half of the fitted maximal effect. An outline of the steps: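 Viability of MV4-11 AML cells lacking prior SYK inhibitor exposure is scored by CellTiter-Glo luminescence following 72 hr compound incubation at 37 C, 5% CO2, seeded at 500 cells per well.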
(qHTS replaces the single test concentration by a dilution series.)

Assay [3] in a line: Viability qHTS for spleen associated tyrosine kinase inhibitor (SYKi) drug resistant MV4-11 cells (AID 1963824). Further: nearly all actives have a fitted effect of over 35% in size. Further: potency means the concentration at half of the fitted maximal effect. An outline of the steps:
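SYK-inhibitor-resistant MV4-11 AML cells were seeded at 500 per well onto compound and cultured 72 hours (37 °C, 5% CO2). CellTiter-Glo was then added, and after 10 min at room temperature, luminescence gave viability.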

Assay [4] in a line: Quantitative highthroughput screen to assess conditional lethalithy of NOMO1 cells grown in RPMI1640 with untreated serum (RPMI+s) (AID 1963876). Further: nearly all actives have a fitted effect of over 35% in size. Further: potency means the concentration at half of the fitted maximal effect.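 On Viability: 100% = DMSO wells and 0% = empty wells without cells.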 An outline of the steps: (§1)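 Each medium arm—HPLM with 10% dialyzed FBS, or RPMI1640 with 5 mM glucose and 10% untreated or dialyzed FBS—was screened against an 11-point, 3-fold compound titration for 48 h at 37 °C, with CellTiter-Glo luminescence as endpoint.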

Assay [5] can be described thus: Quantitative highthroughput screen to assess conditional lethalithy of NOMO1 cells grown in RPMI1640 with dialyzed fetal bovine serum (RPMI+ds) (AID 1963877). Further: nearly all actives have a fitted effect of over 30% in size. Further: potency means the concentration at half of the fitted maximal effect.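 On Viability: series mostly up to about 46 µM; 100% = DMSO control wells and 0% = empty wells.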 An outline of the steps: as §1
A short description of assay [6]: Quantitative highthroughput screen to assess conditional lethalithy of NOMO1 cells grown in Human Plasma-Like Medium with dialyzed fetal bovine serum (HPLM+ds) (AID 1963878). Further: nearly all actives have a fitted effect of over 35% in size. Further: potency means the concentration at half of the fitted maximal effect.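 On Viability: 100% = DMSO wells and 0% = empty wells on each plate.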 An outline of the steps: as §1
The nature of assay [7]: Quantitative highthroughput screen to assess conditional lethalithy of P12 Ichikawa cells grown in Human Plasma-Like Medium with dialyzed fetal bovine serum (HPLM+ds) (AID 1963879). Further: nearly all actives have a fitted effect of over 35% in size. Further: potency means the concentration at half of the fitted maximal effect. On Viability: series mostly up to about 46 µM. As to conditions: Potency: viability. An outline of the steps:
as §1

Assay [8] is described as follows: Quantitative highthroughput screen to assess conditional lethalithy of P12 Ichikawa cells grown in RPMI1640 with dialyzed fetal bovine serum (RPMI+ds) (AID 1963880). Further: nearly all actives have a fitted effect of over 35% in size. Further: potency means the concentration at half of the fitted maximal effect.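 On Viability: 100% = DMSO wells and 0% = empty wells on each plate.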 As to conditions: Potency: P12-Ichikawa viability. An outline of the steps:
as §1

Assay [9] can be described thus: Quantitative highthroughput screen to assess conditional lethalithy of P12 Ichikawa cells grown in RPMI1640 with untreated serum (RPMI+s) (AID 1963881). Further: nearly all actives have a fitted effect of over 35% in size. Further: potency means the concentration at half of the fitted maximal effect.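 On Viability: series mostly up to about 46 µM; 100% = DMSO wells and 0% = empty wells without cells.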 As to conditions: Potency: viability. An outline of the steps: as §1
Assay [10] can be described thus: Quantitative highthroughput screen to assess conditional lethalithy of SEM cells grown in Human Plasma-Like Medium with dialyzed fetal bovine serum (HPLM+ds) (AID 1963882). Further: nearly all actives have a fitted effect of over 35% in size. Further: potency means the concentration at half of the fitted maximal effect. On Viability: series mostly up to about 46 µM. An outline of the steps: as §1
Assay [11] can be described thus: Quantitative highthroughput screen to assess conditional lethalithy of SEM cells grown in RPMI1640 with unreated serum (RPMI+s) (AID 1963883). Further: nearly all actives have a fitted effect of over 35% in size. Further: potency means the concentration at half of the fitted maximal effect.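 On Viability: 100% = DMSO wells and 0% = empty wells without cells.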 An outline of the steps: as §1
Assay [12] can be described thus: Quantitative highthroughput screen to assess conditional lethalithy of SEM cells grown in RPMI1640 with dialyzed fetal bovine serum (RPMI+ds) (AID 1963884). Further: nearly all actives have a fitted effect of over 35% in size. Further: potency means the concentration at half of the fitted maximal effect.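 On Viability: series mostly up to about 46 µM; 100% = DMSO control wells and 0% = empty wells without cells.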 An outline of the steps: as §1
Assay [13] is described as follows: Cellular viability qHTS for adrenocortical cancer (ACC) cell line SW-13 (AID 1963989). Further: nearly all actives have a fitted effect of over 65% in size. Further: potency means the concentration at half of the fitted maximal effect.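 On activity (max response): cells grown in serum-free medium with ITS supplement; on the % scale 0 is the no-effect control and ±100 the full control effect.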 The note with it: SW-13 ACC cells viability, CellTiter-Glo, 48 h; activity (max response): stronger effect = lower value. An outline of the steps: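 SW-13 cells in ITS-supplemented serum-free DMEM were plated overnight, then exposed for 48 h at 37C to compound titrations (up to 46 uM final). Viability was read by CellTiter-Glo luminescence; four-parameter logistic fits gave IC50 and efficacy.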

Assay [14] can be described thus: Cellular viability qHTS for adrenocortical cancer (ACC) cell line NCI-H295R (AID 1963990). Further: nearly all actives have a fitted effect of over 60% in size. Further: potency means the concentration at half of the fitted maximal effect. An outline of the steps: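 Luminescent ATP read-out (CellTiter-Glo, 20 min RT) after 48 h drug exposure of NCI-H295R cells; a titration up to 46 uM final. Data normalized to doxorubicin (100% inhibition) and DMSO (0%); 4-parameter fit gives IC50, max response.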

Molecules are shown by their SMILES. Where “and” joins values, the source holds several entries; their conditions need not be identical. Equal entries are not always repeated. Results filed as inconclusive are left out. More than one record can exist for a structure, and the calls need not agree. Calls of active or inactive are those of the source. The call rests on the fitted dose curve; in most records, active means well fitted curve in the direction sought with a large enough effect; inconclusive means small, poorly fitted or top-dose-only effect, or another doubt; inactive means no such curve, though single readings can be large; an effect the other way counts as inactive or inconclusive. Peptide text beside a SMILES is read from it.

From PubChem BioAssay (NCATS) come the findings set out here.

Sequence of Cytochrome P450 3A7 (Homo sapiens) (P24462 whole entry, looked up): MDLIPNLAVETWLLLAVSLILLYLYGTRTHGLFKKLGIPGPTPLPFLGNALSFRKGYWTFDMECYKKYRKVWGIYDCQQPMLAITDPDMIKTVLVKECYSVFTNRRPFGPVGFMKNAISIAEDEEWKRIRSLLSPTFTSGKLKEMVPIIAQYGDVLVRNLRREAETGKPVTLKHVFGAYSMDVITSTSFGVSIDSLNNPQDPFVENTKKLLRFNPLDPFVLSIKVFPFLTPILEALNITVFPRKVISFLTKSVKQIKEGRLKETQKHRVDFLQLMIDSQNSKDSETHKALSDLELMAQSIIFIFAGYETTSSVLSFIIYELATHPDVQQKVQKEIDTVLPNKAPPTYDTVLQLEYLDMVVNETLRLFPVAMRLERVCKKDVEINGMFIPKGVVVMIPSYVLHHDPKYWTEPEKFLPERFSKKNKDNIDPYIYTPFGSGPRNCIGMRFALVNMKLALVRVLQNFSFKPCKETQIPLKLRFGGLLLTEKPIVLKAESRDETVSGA

With `CCN[C@H]1C[C@H](C)S(=O)(=O)c2sc(S(N)(=O)=O)cc21`, the Potency result in [1], in assay [2], in assay [3], in assay [4], in assay [5] and in [6] was “inactive” throughout. The Potency result in assay [7], in [8], in [9], in assay [10], in assay [11] and in [12] was “inactive” each time. For the same compound, in assay [14], the Potency entry was “inactive”. In addition, the activity (max response) in [13] is 3.89% (inactive) and 5.72% (inactive).

For `N#Cc1ccc(C(c2ccc(C#N)cc2)n2cncn2)cc1`, the Potency result in [1], in assay [2], in assay [3], in assay [4], in [5] and in assay [6] was “inactive” each time. Moreover, the Potency entry in assay [7], in [8], in assay [9], in assay [10], in assay [12] and in assay [14] was “inactive” in each case. The activity (max response) in assay [13] was 2.79% (inactive).

For `NS(=O)(=O)c1cc2c(cc1Cl)NCNS2(=O)=O`, the Potency result in [1], in assay [2], in [3], in assay [4], in assay [5] and in assay [6] was “inactive” each time. In addition, the Potency result in [7], in assay [8], in assay [9], in assay [10], in assay [12] and in [14] was “inactive” in each case. In assay [13], the activity (max response) is 11.9% (inactive) and 0.967% (inactive).

Take `C[C@H]1c2cccc(O)c2C(O)=C2C(=O)[C@]3(O)C(O)=C(C(N)=O)C(=O)[C@@H](N(C)C)[C@@H]3[C@@H](O)[C@@H]21`: the Potency entry in [1], in [4], in [5], in [6], in [7] and in [10] was “inactive” in each case. The Potency result in assay [11] and in [14] was “inactive” throughout. Besides, the Potency entry in assay [2] was “inactive and 16.6 µM (active)”; in assay [3], 14.8 µM (active); in assay [8], 16600 nM (active); in assay [9], 18700 nM (active). The activity (max response) in [13] was -2.36% (inactive) and -5.39% (inactive).

On to `COc1ccc(C2(C#N)CCC(C(=O)O)CC2)cc1OC1CCCC1` (stereo not drawn), for which the Potency result in assay [1], in assay [2], in assay [3], in assay [4], in [5] and in assay [6] was “inactive” each time. Further, the Potency entry in [7], in assay [8], in assay [9], in [10], in [11] and in [12] was “inactive” in each case. Also, in [14], the Potency entry is “inactive”. Besides, the activity (max response) in assay [13] is 2.89% (inactive).

For the compound `OC[C@H]1O[C@@H](OCCc2ccc(O)cc2)[C@H](O)[C@@H](O)[C@H]1O`, the Potency entry in assay [1], in assay [2], in assay [3], in assay [4], in assay [5] and in assay [6] was “inactive” each time. Besides, the Potency entry in assay [7], in assay [8], in assay [9], in assay [10] and in [12] was “inactive” throughout. For the same compound, in assay [13], the activity (max response) was -16.3% (inactive).

For the compound `Cc1cc(=O)oc2cc(O)ccc12`, the Potency entry in assay [1], in assay [2], in [3], in [4], in assay [5] and in assay [6] was “inactive” each time. Further, the Potency result in [7], in [8], in assay [9], in [10], in assay [11] and in assay [12] was “inactive” each time. Further, in [14], the Potency result is “inactive”. For the same compound, in assay [13], the activity (max response) is -3.93% (inactive) and 10.3% (inactive).

Take `NCCCCCC(=O)O`: the Potency result in assay [1], in assay [2], in assay [3], in assay [4], in assay [5] and in assay [6] was “inactive” in each case. Besides, the Potency entry in assay [7], in assay [8], in [9], in [11] and in assay [14] was “inactive” in each case. Further, the activity (max response) in assay [13] is 12.2% (inactive) and -16.4% (inactive).

For the compound `Nc1nc(F)nc2c1ncn2[C@@H]1O[C@H](CO)[C@@H](O)[C@@H]1O`, the Potency result in [1] is “inactive”. Besides, the Potency in assay [2] was 10.5 µM (active) and 16.8 µM (active) and 14.6 µM (active); in assay [3], 13.2 µM (active) and 14.6 µM (active); in assay [4] it was 469 nM (active); in assay [5] it was 372 nM (active); in assay [6] it was 418 nM (active); in assay [7], 469 nM (active). Also, the Potency in assay [8] was 372 nM (active); in assay [10] it was 93.5 nM (active); in assay [12] it was 74.3 nM (active).

As to `N=C(N=C(N)N)N1CCOCC1`, the Potency entry in assay [1], in assay [2], in assay [3], in assay [4], in assay [5] and in [6] was “inactive” each time. In addition, the Potency result in assay [7], in [8], in assay [9], in assay [10], in assay [12] and in assay [14] was “inactive” each time. Also, the activity (max response) in [13] is -4.25% (inactive).

For `COC(=O)c1ccc2c(C(=Nc3ccc(N(C)C(=O)CN4CCN(C)CC4)cc3)c3ccccc3)c(O)[nH]c2c1`, the Potency entry in assay [1], in assay [4], in assay [5], in [6], in assay [7] and in [8] was “inactive” in each case. In addition, in assay [9], the Potency result was “inactive”. The Potency was 32.6 nM (active) and 37.2 nM (active) in [2]; 58 nM (active) and 66.1 nM (active) in [3]; 7080 nM (active) in assay [13]; 10000 nM (active) in assay [14].

As for `COc1ncnc(NS(=O)(=O)c2ccc(N)cc2)c1OC`, the Potency entry in assay [1], in assay [2], in [3] and in [14] was “inactive” in each case. The Potency in [4] is 4690 nM (active); in assay [5], 7430 nM (active); in assay [6], 2350 nM (active); in [7] it was 1180 nM (active); in assay [8], 1180 nM (active); in assay [9], 1660 nM (active). Moreover, the Potency was 1870 nM (active) in [10] and 935 nM (active) in assay [11]. The activity (max response) in assay [13] was -3.79% (inactive) and 4.29% (inactive).

Take `COC(=O)[C@H](Cc1ccccc1)NC(=O)[C@@H](N)CC(=O)O` (H-Asp-Phe-OMe): the Potency result in [1], in assay [2], in [3], in assay [4], in [5] and in assay [6] was “inactive” in each case. The Potency entry in [7], in assay [8], in assay [9], in assay [10], in assay [11] and in [12] was “inactive” throughout. Further, the Potency result in [14] is “inactive”. Also, in assay [13], the activity (max response) is 0.253% (inactive) and -5.37% (inactive).

Consider `O=NN(CCCl)C(=O)NC1CCCCC1`, for which the Potency entry in [1], in assay [2], in assay [3], in [4], in [5] and in [6] was “inactive” throughout. The Potency result in assay [7], in [8], in assay [9], in assay [10], in assay [11] and in assay [14] was “inactive” each time. In addition, the activity (max response) in assay [13] was 15.5% (inactive) and -13.1% (inactive).

On to `CC(C)Cn1cnc2c(N)nc3ccccc3c21`, for which the Potency result in [1], in assay [2], in assay [3], in [4], in assay [5] and in assay [6] was “inactive” throughout. For the same compound, the Potency entry in assay [7], in [8], in assay [9], in assay [10], in [11] and in assay [12] was “inactive” in each case. The Potency result in assay [14] is “inactive”. For the same compound, the activity (max response) in [13] is 0.433% (inactive) and -11.1% (inactive).
